MCF10A rereplic = induces DNA re-replication in MCF 10a normal breast cells; MCF 10A DNA re-replication, Hoechst nuclear intensity, 48 h; Potency, µM (top dose mostly 46.1 µM), without a hit: top-dose activity, positive = re-replication, usual class: activators; 350,000 tested, 2.9% active; AID 624296; also: potency is read from the fitted curve at half-maximal effect; % of control where 0% means no effect; nearly all actives have a fitted effect of over 50% in size
BCR signal inh = blocks chronic active B-cell receptor signaling. ABC-DLBCL IkBa-CBG/CBR reporter, luminescence ratio, 4 h. Potency, µM (top dose mostly 46.1 µM), without a hit: at the top dose activity change, negative = inhibition, actives largely listed as inhibitors. 340,000 tested, 0.05% active. AID 493014; active = well fitted inhibition curve with a large enough effect in the signal ratio, with a control signal flat, not every such curve was filed as active; inconclusive = small, poorly fitted or top-dose-only effect, or effect the other way, or a change in a side signal; the % refers to the signal ratio;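 also: potency is read from the fitted curve at half-maximal effect; plate controls were basal doxycycline-induced cells for no effect and cells given 10 µM MG132 for full effect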
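Concentration-response series (up to 46 uM) were applied to TMD8 dual-reporter cells for 4 h at 37C with doxycycline. Green/red ratio, after filter-overlap correction, defined %Activity; red signal alone was normalised to basal cells and zero luminescence.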
SW480 rereplic = DNA re-replication induction in SW480 cells; SW480 DNA re-replication, Hoechst DNA content imaging, 48 h; Potency, µM (highest dose often 46.1 µM), for the others: at the highest dose re-replication activation, most hits filed as activators; 340,000 tested, 1.8% active; also: potency is read from the fitted curve at half-maximal effect; % of control where 0% means no effect; nearly all actives have a fitted effect of over 55% in size
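Treated cells incubate 48 hr (37 C, 5% CO2), are stained 40 min with Hoechst, and nuclear fluorescence is enumerated; a rise in nuclei with high DNA signal marks re-replication.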
TDP1 cell CPT = growth inhibition of DT40 Tdp1-/-;hTDP1 cells with camptothecin (screen for TDP1 inhibitors); chicken DT40 Tdp1-/-;hTDP1 cells + 20 nM CPT, ATP luminescence, 48 h; AID 686979; Potency, µM (highest dose often 46.2 µM), for inactives: top-dose activity change, negative = growth inhibition, usual class: inhibitors; 420,000 tested, 12% active; also: potency is read from the fitted curve at half-maximal effect; % is scaled to controls: 0 for no effect and ±100 for the full control effect; nearly all actives have a fitted effect of over 55% in size
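Cell growth measured by CellTiter-Glo luminescence after a minimum 48 h, 37 C compound exposure with 20 nM CPT in Tdp1-knockout DT40 cells stably expressing hTDP1, seeded 400/well; qHTS titration format.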
DT40 TDP1 no CPT = qHTS for Inhibitors of human tyrosyl-DNA phosphodiesterase 1 (TDP1): qHTS in cells in absence of CPT | DT40 Tdp1-/- hTDP1 cells, no CPT, ATP luminescence, 48 h | Potency, µM (titrated, usually from 46.2 µM), for inactives: at the top dose activity change, negative = growth inhibition, hits mostly inhibitors | 420,000 tested, 15% active | AID 686978, 2013; also: potency is read from the fitted curve at half-maximal effect; % is scaled to controls: 0 for no effect and ±100 for the full control effect; nearly all actives have a fitted effect of over 55% in size
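Cells were dispensed at 400 per well, compounds added by pin tool, plates incubated ≥48 hr at 37 °C, then CellTiter-Glo added for 30 min at room temperature before luminescence reading. Line: DT40 Tdp1-/- complemented with hTDP1; camptothecin omitted.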
IL1B secr inh = blocks inflammasome-driven IL-1 beta release | activity change, % at 57.5 µM | 360,000 tested, 4.7% active | THP-1 LPS/ATP IL-1B secretion, AlphaLISA, 16 h; hits give low values | AID 743279; in the data active = activity change below about -50%; inconclusive = mostly about -30% to -49%; also: % is scaled to controls: 0 for no effect and ±100 for the full control effect
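Secreted IL-1B measured by AlphaLISA bead assay after 16 h compound exposure of THP-1 cells; compounds (final up to 57.5 uM) added 1 h before LPS (250 ng/mL) and ATP (1.25 mM) stimulation; lower signal means less secretion.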
* marks the source's active call; other numbers are inactive results; ? = inconclusive; nt = no result shown; ! = not confirmed by another sample. In the library only some 19% were active in any assay of this set; here they are far more common. Unless noted, calls follow the shape of the dose curve; as a rule, active = well fitted curve in the direction sought with a large enough effect; inconclusive = small, poorly fitted or top-dose-only effect, or another doubt; inactive = no such curve, though single readings can be large; an effect the other way counts as inactive or inconclusive.

SMILES	MCF10A rereplic	BCR signal inh	SW480 rereplic	TDP1 cell CPT	DT40 TDP1 no CPT	IL1B secr inh
O=C1NC(=O)C(=Cc2ccc(N3CCOCC3)cc2)C(=O)N1	-0.9%	-0.2%	-8.8%	-11.7%	-20.9%	-12.3
CC(C)c1oc(=O)cc2c1[C@@H](O)[C@H]1OC(=O)[C@@]3(C)C[C@@H](O)[C@@H](O)[C@@]2(C)C13 (some centres not stated)	5.17µM*	?	?	2.06µM*	1.84µM*	-7.9
CN(C)c1ccc(/C=C/[N+](=O)[O-])cc1	-0.2%	-1.3%	?	?	16.4µM*	-63.6*
CN1CCN(c2cc3c(cc2F)c(=O)c(C(=O)O)cn3-c2ccc(F)cc2)CC1	2.1%	nt	0.5%	10.6µM*	23.7µM*	nt
C/C(=N\Nc1ccccc1)c1c(O)n(-c2ccccc2)c(=O)[nH]c1=O	?	9.6%	5.7%	7.8%	-6.8%	nt
CCCCOc1ccc(CN2CCN(CCO)CC2)cc1	25.7%	?	-5.0%	-27.7%	-26.9%	12.6
CCOP(=O)(NC(C)C)Oc1ccc(SC)c(C)c1 (configuration not stated)	20.6%	nt	-13.5%	21.7µM*	21.7µM*!	-2.4
COc1ccc(CN2CCN(Cc3ccccc3F)CC2)cc1	18.2%	-0.1%	-3.1%	-6.2%	-27.9%	-1.3
CCCCOC1OCN(C2CCCCC2)CC1(C)C (configuration not stated)	nt	nt	nt	-18.6%	?	2.2
CCN(CC)CCN1C(=O)CN=C(c2ccccc2F)c2cc(Cl)ccc21	14.1%	nt	3.2%	?	26.6µM*	nt
COc1ccc(C(O)P(=O)(OCC(C)C)c2ccc(N(C)C)cc2)c(OC)c1 (configuration not stated)	3.7%	?	-5.9%	-23.1%	6.5%	-0.8
CN1CCN(/N=C/c2c(O)n(Cc3ccc(F)cc3)c(=O)[nH]c2=O)CC1	3.5%	1.0%	-7.9%	15.0%	10.1%	30.6
C[C@@H](Cc1cccc(C(F)(F)F)c1)NCCCc1ccccc1	nt	nt	nt	13.3µM*	13.3µM*	nt
CC(C#N)CCC#N (configuration not stated)	1.2%	-1.2%	-4.5%	-1.2%	-7.2%	-3.4
Cc1cc(=O)oc2c(C)c(OCC(=O)N3CCC(C(=O)O)(c4ccccc4)CC3)ccc12	-6.6%	-4.6%	0.8%	-11.6%	-14.0%	5.8
COC1C(O)C(C)OC(OC2C(Oc3cccc4c(O)c5c(=O)oc6ccc(C)c7c(=O)oc(c34)c5c67)OC(C)C(O)C2O)C1O (configuration not stated)	8.2µM*	nt	20.6µM*	0.82µM*	0.82µM*	-99.7*
COc1cc(N)c(Cl)cc1C(=O)N[C@@H]1CN2CCC1CC2	13.8%	nt	0.8%	nt	nt	nt
CC(C)[C@]12O[C@H]1[C@@H]1O[C@]13[C@]1(O[C@H]1C[C@H]1C4=C(CC[C@@]13C)C(=O)OC4)[C@@H]2O	nt	?	nt	0.121µM*	0.153µM*	nt
CCCCCCn1c(=O)c(C(=O)Nc2ccncc2)c(O)c2ccccc21	nt	-7.0%	nt	nt	nt	nt
CCCc1nc(SC)ncc1C(=O)Nc1ccc(Cl)cc1C(=O)c1ccccc1	nt	nt	nt	?	23.1µM*	nt
Cc1cccc2c1-c1sc(C(=O)Nc3ccccc3N3CCN(C)CC3)cc1CO2	4.11µM*	?	?	18.4µM*	18.4µM*	-93.3*
COc1ccc(/C=N/NC(=O)c2cccnc2)cc1COc1ccc([N+](=O)[O-])cc1	?	?	?	2.59µM*	2.59µM*	nt
CCOc1cc2c(cc1OCC)-n1cccc1C(c1ccc(C(C)C)cc1)NC2 (configuration not stated)	18.4µM*	?	?	8.2µM*	7.31µM*	-94.1*
Cc1ccc2c(c1)[C@@H]1CN(C)CC[C@@H]1N2C(=O)Nc1cccc(C(F)(F)F)c1	-22.0%	?	?	11.2µM*	11.2µM*	-24.9
COc1ccc(Cl)cc1C(=O)C1CCCN(Cc2cnc(C)s2)C1 (configuration not stated)	18.0%	?	?	-26.0%	?	-1.6

Compound activity as filed in PubChem BioAssay.
